# Measured values published in publication PMC5700166.
# Experiments:
# Assay in all cases: protein-binding microarray (PBM); PBM: ~300 nM protein, 6 mM HEPES pH 7.8, 80 mM KCl, 0.5 mM EDTA, 0.5 mM EGTA, 6% glycerol, 35 ng/ul poly-dIdC, 1% milk, 1 h, room temperature; Ap Aiptasia and Nv Nematostella (sea anemones) / Co Capsaspora / Aq Amphimedon (sponge) / Dm Drosophila / Hu human; RHD is the Rel homology domain; high values mean tight binding
# Settings in all cases: dsDNA, one strand shown
# GST-Ap-NF-kB RHD = target: T1, GST-Ap-NF-kB RHD (Exaiptasia pallida (Aiptasia), UniProt A0A913YAJ5 2-422)
# T1 sequence: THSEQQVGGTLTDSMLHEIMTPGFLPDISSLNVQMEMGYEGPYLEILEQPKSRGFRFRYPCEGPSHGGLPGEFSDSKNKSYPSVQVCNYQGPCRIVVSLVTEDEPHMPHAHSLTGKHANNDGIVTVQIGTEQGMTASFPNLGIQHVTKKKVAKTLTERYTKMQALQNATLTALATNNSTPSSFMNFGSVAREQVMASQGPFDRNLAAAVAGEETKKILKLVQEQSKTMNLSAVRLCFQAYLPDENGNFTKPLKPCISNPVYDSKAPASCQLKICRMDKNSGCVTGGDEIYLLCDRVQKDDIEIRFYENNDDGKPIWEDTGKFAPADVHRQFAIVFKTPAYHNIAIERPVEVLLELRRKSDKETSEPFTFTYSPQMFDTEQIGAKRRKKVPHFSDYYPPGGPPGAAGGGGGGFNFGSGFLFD
# [1] = target: T2, GST-Nv-NF-kB (Cys allele) (Nematostella vectensis, UniProt E5G601 2-411)
# T2 sequence: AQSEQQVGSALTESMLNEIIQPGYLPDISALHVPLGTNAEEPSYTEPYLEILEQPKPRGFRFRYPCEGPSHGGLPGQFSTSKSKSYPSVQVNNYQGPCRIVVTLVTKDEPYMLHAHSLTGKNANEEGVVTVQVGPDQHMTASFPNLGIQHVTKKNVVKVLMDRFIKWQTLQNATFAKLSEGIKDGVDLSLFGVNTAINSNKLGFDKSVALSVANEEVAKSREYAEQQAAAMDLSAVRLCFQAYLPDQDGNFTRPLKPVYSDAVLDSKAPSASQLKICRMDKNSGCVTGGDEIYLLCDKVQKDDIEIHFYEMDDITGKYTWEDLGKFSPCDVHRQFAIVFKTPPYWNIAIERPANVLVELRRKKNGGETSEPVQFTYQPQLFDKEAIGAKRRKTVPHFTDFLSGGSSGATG
# GST-Co-NF-kB = target: T3, GST-Co-NF-kB (Capsaspora owczarzaki, UniProt F1ARL5 200-546)
# T3 sequence: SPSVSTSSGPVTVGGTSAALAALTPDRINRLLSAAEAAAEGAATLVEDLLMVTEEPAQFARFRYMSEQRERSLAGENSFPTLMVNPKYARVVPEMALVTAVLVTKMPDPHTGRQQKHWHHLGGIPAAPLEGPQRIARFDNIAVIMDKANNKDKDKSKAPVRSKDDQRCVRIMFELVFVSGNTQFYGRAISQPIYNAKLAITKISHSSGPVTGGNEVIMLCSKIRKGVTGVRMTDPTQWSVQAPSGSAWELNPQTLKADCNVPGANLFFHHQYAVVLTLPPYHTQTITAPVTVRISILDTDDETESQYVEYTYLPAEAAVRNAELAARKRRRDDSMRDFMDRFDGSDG
# GST-Dm-Relish = target: T4, GST-Dm-Relish (Drosophila melanogaster, UniProt Q94527 99-473)
# T4 sequence: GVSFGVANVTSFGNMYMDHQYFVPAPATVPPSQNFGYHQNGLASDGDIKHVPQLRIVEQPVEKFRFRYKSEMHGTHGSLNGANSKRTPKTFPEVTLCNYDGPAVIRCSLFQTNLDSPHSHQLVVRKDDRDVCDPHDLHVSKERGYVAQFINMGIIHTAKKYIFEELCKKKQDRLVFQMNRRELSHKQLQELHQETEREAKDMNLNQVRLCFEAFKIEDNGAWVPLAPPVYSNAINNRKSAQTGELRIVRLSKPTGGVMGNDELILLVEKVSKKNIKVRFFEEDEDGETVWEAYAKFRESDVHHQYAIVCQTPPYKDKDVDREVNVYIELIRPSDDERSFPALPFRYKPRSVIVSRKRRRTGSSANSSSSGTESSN
# GST-Aq-NF-kB = target: T5, GST-Aq-NF-kB (Amphimedon queenslandica, UniProt A9Y5G7 2-389)
# T5 sequence: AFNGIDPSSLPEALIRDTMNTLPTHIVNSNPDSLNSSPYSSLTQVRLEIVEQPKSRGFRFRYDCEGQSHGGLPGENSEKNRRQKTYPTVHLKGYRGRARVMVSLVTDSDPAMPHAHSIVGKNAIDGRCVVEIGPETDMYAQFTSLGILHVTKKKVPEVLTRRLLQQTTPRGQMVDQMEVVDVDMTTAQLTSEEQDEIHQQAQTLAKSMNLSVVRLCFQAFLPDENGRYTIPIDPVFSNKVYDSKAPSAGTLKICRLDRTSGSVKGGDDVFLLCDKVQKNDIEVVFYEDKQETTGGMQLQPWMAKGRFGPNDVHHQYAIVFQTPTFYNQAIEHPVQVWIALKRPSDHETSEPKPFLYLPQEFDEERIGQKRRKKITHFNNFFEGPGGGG
# GST-Hu-p50 = GST-Hu-p50 (Homo sapiens, UniProt P19838 7-356)
# Chain of GST-Hu-p50 (P19838 7-356): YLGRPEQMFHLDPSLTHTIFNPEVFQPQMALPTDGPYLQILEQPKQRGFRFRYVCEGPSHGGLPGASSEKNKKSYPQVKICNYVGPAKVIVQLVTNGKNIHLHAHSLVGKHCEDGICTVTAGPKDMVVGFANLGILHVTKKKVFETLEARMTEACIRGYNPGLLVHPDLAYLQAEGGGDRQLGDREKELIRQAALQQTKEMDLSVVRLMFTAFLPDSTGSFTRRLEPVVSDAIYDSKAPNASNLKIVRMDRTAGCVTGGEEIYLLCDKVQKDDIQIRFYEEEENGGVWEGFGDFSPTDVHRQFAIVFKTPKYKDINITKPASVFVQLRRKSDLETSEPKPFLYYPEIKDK
Sequence,binding signal (GST-Ap-NF-kB RHD),binding signal [1],binding signal (GST-Co-NF-kB),binding signal (GST-Dm-Relish),binding signal (GST-Aq-NF-kB),binding signal (GST-Hu-p50)
CCGATTAACATCAAAATTCCCGTTGATGTTAATCGGGTCTTGATTCGCTTGACGCTGCTG,3.98 z-score,6.87 z-score,4.03 z-score,5.57 z-score,6.15 z-score,5.26 z-score
CCGATTAACATCAGGGGATATAATGATGTTAATCGGGTCTTGATTCGCTTGACGCTGCTG,5.05 z-score,4.66 z-score,4.01 z-score,3.82 z-score,3.39 z-score,4.28 z-score
CCGATTAACATCAGGGGACGTTATGATGTTAATCGGGTCTTGATTCGCTTGACGCTGCTG,4.77 z-score,5 z-score,3.19 z-score,2.7 z-score,4.72 z-score,4.56 z-score
CCGATTAACATCAAGGGACTTCCTGATGTTAATCGGGTCTTGATTCGCTTGACGCTGCTG,6.06 z-score,7.09 z-score,1.07 z-score,7.2 z-score,6.58 z-score,5.08 z-score
CCGATTAACATCAGGGACTTTAATGATGTTAATCGGGTCTTGATTCGCTTGACGCTGCTG,4.47 z-score,5.92 z-score,1.03 z-score,5.04 z-score,5.12 z-score,5.02 z-score
CCGATTAACATCAGGGATTTTTATGATGTTAATCGGGTCTTGATTCGCTTGACGCTGCTG,5.66 z-score,6.48 z-score,1.77 z-score,7.93 z-score,6.66 z-score,5.31 z-score
CCGATTAACATCAACTATCCCCCTGATGTTAATCGGGTCTTGATTCGCTTGACGCTGCTG,5.83 z-score,4.03 z-score,6.08 z-score,2.98 z-score,4.04 z-score,4.09 z-score
CCGATTAACATCAGGGAGTTTACTGATGTTAATCGGGTCTTGATTCGCTTGACGCTGCTG,3.14 z-score,4.14 z-score,1.37 z-score,5.53 z-score,5.6 z-score,4.19 z-score
CCGATTAACATCAAGGAATTCCCTGATGTTAATCGGGTCTTGATTCGCTTGACGCTGCTG,6.83 z-score,7.7 z-score,4.22 z-score,8.03 z-score,8.14 z-score,5.07 z-score
CCGATTAACATCACGGGGTTTTCTGATGTTAATCGGGTCTTGATTCGCTTGACGCTGCTG,6.68 z-score,6.13 z-score,2.98 z-score,8.05 z-score,5.9 z-score,5.61 z-score
CCGATTAACATCAGGGGGGAGAATGATGTTAATCGGGTCTTGATTCGCTTGACGCTGCTG,6 z-score,4.08 z-score,7.95 z-score,3.85 z-score,4.82 z-score,6.41 z-score
CCGATTAACATCAAAAAACCCCGTGATGTTAATCGGGTCTTGATTCGCTTGACGCTGCTG,7.4 z-score,7.45 z-score,3.92 z-score,8.97 z-score,7.03 z-score,6.45 z-score
CCGATTAACATCAAAAGCCCCCCTGATGTTAATCGGGTCTTGATTCGCTTGACGCTGCTG,5.96 z-score,6 z-score,4.6 z-score,8.42 z-score,6.73 z-score,5.72 z-score
CCGATTAACATCAGGGGGGAACATGATGTTAATCGGGTCTTGATTCGCTTGACGCTGCTG,6.4 z-score,4.35 z-score,9.73 z-score,4.25 z-score,5.22 z-score,5.4 z-score
CCGATTAACATCAGATAACCCCCTGATGTTAATCGGGTCTTGATTCGCTTGACGCTGCTG,7.2 z-score,5.72 z-score,2.43 z-score,6.66 z-score,6.11 z-score,5.79 z-score
CCGATTAACATCAAAAATTCACCTGATGTTAATCGGGTCTTGATTCGCTTGACGCTGCTG,1.56 z-score,2.59 z-score,1.24 z-score,5.78 z-score,2.74 z-score,4 z-score
CCGATTAACATCAGATCCCCCCCTGATGTTAATCGGGTCTTGATTCGCTTGACGCTGCTG,8.16 z-score,5.56 z-score,6.72 z-score,5.21 z-score,5.39 z-score,5.36 z-score
CCGATTAACATCAGAAAGTTCCCTGATGTTAATCGGGTCTTGATTCGCTTGACGCTGCTG,4.17 z-score,4.74 z-score,3.54 z-score,6.32 z-score,5.8 z-score,4.18 z-score
